The values below come from PubChem BioAssay (NCI).

This is part of a sample that, as a whole, favours compounds with a hit. Of some 79,000 tested, about 15% had one in any assay. Unmarked numbers belong to inactive results. The source made the active and inactive calls. No stated cut-off is given here; in the data, active means growth inhibition above about 70%; inactive means the rest.

The nature of assay [1]: NCI Yeast Anticancer Drug Screen. Data for the rad50 strain (AID 155).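 Further: 0% = growth of vehicle-only cultures of the same strain.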 Particulars: S. cerevisiae rad50 strain growth inhibition, stronger effect = higher value. The method in brief: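 A DNA repair-deficient yeast mutant serves as the test organism; compound-induced growth inhibition is calculated against vehicle-treated cells.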
Assay [2] is described as follows: NCI Yeast Anticancer Drug Screen. Data for the mec2-1 strain (AID 157). Particulars: S. cerevisiae mec2-1 strain, stronger effect = higher value. The method in brief: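 Vehicle-treated cultures served as reference for growth inhibition of compound-exposed mec2-1 yeast.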
Assay [3] in a line: NCI Yeast Anticancer Drug Screen. Data for the sgs1 mgt1 strain (AID 161).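 Further: 0% = growth of cultures given vehicle only.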 The settings on record: S. cerevisiae sgs1 mgt1 strain, stronger effect = higher value. A digest of the protocol:
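Mutant yeast exposed to compound; growth scored against vehicle-only wells.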

Assay [4] is described as follows: NCI Yeast Anticancer Drug Screen. Data for the cln2 rad14 strain (AID 165).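 Further: 0% = growth equal to vehicle treated cultures.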 Particulars: S. cerevisiae cln2 rad14 strain, stronger effect = higher value. The method in brief: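 Each compound was tested on cln2 rad14 yeast. Inhibition of growth was calculated against vehicle-exposed controls.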
Assay [5] in a line: NCI Yeast Anticancer Drug Screen. Data for the bub3 strain (AID 167). The settings on record: S. cerevisiae bub3 mutant strain, stronger effect = higher value. A digest of the protocol:
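Inhibition values come from growth of compound-treated mutant yeast normalised to vehicle-treated controls.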

Assay [6] in a line: NCI Yeast Anticancer Drug Screen. Data for the mlh1 rad18 strain (AID 175). The settings on record: S. cerevisiae mlh1 rad18 strain growth inhibition, stronger effect = higher value. A digest of the protocol: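 Vehicle-treated cultures served as the reference for growth inhibition in a yeast strain carrying DNA damage repair alterations exposed to each compound.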
[7] abbreviates: at 5.0 µM (retest, dose inferred, filed as 0.5).
Setting [8] is: at 50.0 µM (retest, dose inferred, filed as 5.0).

As to `COc1ccc(OC)c(CC(Cl)(C#N)C#N)c1`, the growth inhibition in assay [1] (setting [7]) was 33%; in assay [1] (setting [8]), 99% (active); in assay [1] (at 50.0 µM) it was 98.2% (active); in assay [2] (setting [7]) it was 48%; in assay [2] (setting [8]), 100% (active); in assay [2] (at 50.0 µM) it was 99.8% (active). For the same compound, the growth inhibition in assay [3] (setting [7]) was 48%; in assay [3] (setting [8]), 99% (active); in assay [3] (at 50.0 µM), 99.7% (active); in assay [4] (setting [7]) it was 20%; in assay [4] (setting [8]) it was 99% (active); in assay [4] (at 50.0 µM), 99% (active). For the same compound, the growth inhibition is 34% in assay [5] (setting [7]); 99% (active) in assay [5] (setting [8]); 99.8% (active) in assay [5] (at 50.0 µM); 61% in assay [6] (setting [7]); 99% (active) in assay [6] (setting [8]); 99.6% (active) in assay [6] (at 50.0 µM).

For `CN(C)c1ccc(C=Nc2cncc3ccccc23)cc1`, the growth inhibition in assay [1] (setting [7]) was 0%; in assay [1] (setting [8]) it was -11%; in assay [1] (at 50.0 µM), -55.6%; in assay [2] (setting [7]) it was 5%; in assay [2] (setting [8]) it was -9%; in assay [2] (at 50.0 µM), -18.6%. In addition, the growth inhibition in assay [3] (setting [7]) was -3%; in assay [3] (setting [8]), 10%; in assay [3] (at 50.0 µM), -12.8%; in assay [4] (setting [7]) it was -20%; in assay [4] (setting [8]), -6%; in assay [4] (at 50.0 µM) it was -39.5%. Besides, the growth inhibition in assay [5] (setting [7]) was 3%; in assay [5] (setting [8]) it was 4%; in assay [5] (at 50.0 µM) it was -6.05%; in assay [6] (setting [7]) it was 7%; in assay [6] (setting [8]), 4%; in assay [6] (at 50.0 µM) it was -7.35%.

For the compound `CC(=O)C1CCC2C1(C)CC1OC13C21C=CC2(CC(O)CCC23C)C2C(=O)OC(=O)C21` (stereo unspecified), the growth inhibition in assay [1] (setting [7]) is -1%; in assay [1] (setting [8]), 98% (active); in assay [1] (at 50.0 µM) it was 99.4% (active); in assay [2] (setting [7]), 4%; in assay [2] (setting [8]) it was 97% (active); in assay [2] (at 50.0 µM) it was 91.5% (active). In addition, the growth inhibition in assay [3] (setting [7]) was 2%; in assay [3] (setting [8]), 99% (active); in assay [3] (at 50.0 µM), 99.3% (active); in assay [4] (setting [7]) it was 3%; in assay [4] (setting [8]), 98% (active); in assay [4] (at 50.0 µM) it was 99.6% (active). Besides, the growth inhibition in assay [5] (setting [7]) was 2%; in assay [5] (setting [8]), 98% (active); in assay [5] (at 50.0 µM), 95.7% (active); in assay [6] (setting [7]) it was 23%; in assay [6] (setting [8]) it was 99% (active); in assay [6] (at 50.0 µM), 99.2% (active).

In the case of `c1ccc2c(c1)Nc1ccc3ccccc3c1S2`, the growth inhibition in assay [1] (setting [7]) was 3%; in assay [1] (setting [8]), -1%; in assay [1] (at 50.0 µM), 47.8%; in assay [2] (setting [7]) it was -50%; in assay [2] (setting [8]), 3%; in assay [2] (at 50.0 µM), 15.2%. For the same compound, the growth inhibition in assay [3] (setting [7]) is -1%; in assay [3] (setting [8]) it was 13%; in assay [3] (at 50.0 µM), 41.5%; in assay [4] (setting [7]) it was 4%; in assay [4] (setting [8]) it was -12%; in assay [4] (at 50.0 µM), -39.9%. In addition, the growth inhibition in assay [5] (setting [7]) is 30%; in assay [5] (setting [8]), 3%; in assay [5] (at 50.0 µM) it was 48.6%; in assay [6] (setting [7]) it was 3%; in assay [6] (setting [8]), 13%; in assay [6] (at 50.0 µM), 66.5%.

As for `COc1ccc2c(c1)c1c(C)c3cnccc3c(C)c1n2CCCN`, the growth inhibition in assay [1] (setting [7]) is 9%; in assay [1] (setting [8]), 44%; in assay [1] (at 50.0 µM), 74% (active); in assay [2] (setting [7]), 28%; in assay [2] (setting [8]) it was -17%; in assay [2] (at 50.0 µM), 27.9%. The growth inhibition is 2% in assay [3] (setting [7]); 13% in assay [3] (setting [8]); 29.3% in assay [3] (at 50.0 µM); 10% in assay [4] (setting [7]); -9% in assay [4] (setting [8]); -24.1% in assay [4] (at 50.0 µM). For the same compound, the growth inhibition in assay [5] (setting [7]) is 13%; in assay [5] (setting [8]), -10%; in assay [5] (at 50.0 µM) it was 46.1%; in assay [6] (setting [7]), 9%; in assay [6] (setting [8]) it was 18%; in assay [6] (at 50.0 µM), 77.5% (active).

`COc1nc2c(ccn2C2OC(COC(C)=O)C(OC(C)=O)C(OC(C)=O)C2OC(C)=O)c(=O)n1C` (stereo unspecified): the growth inhibition in assay [1] (setting [7]) was 2%; in assay [1] (setting [8]) it was -2%; in assay [1] (at 50.0 µM), 15.2%; in assay [2] (setting [7]), 1%; in assay [2] (setting [8]), -4%; in assay [2] (at 50.0 µM), 14.8%. Further, the growth inhibition in assay [3] (setting [7]) is -5%; in assay [3] (setting [8]), -5%; in assay [3] (at 50.0 µM) it was 4.45%; in assay [4] (setting [7]), -2%; in assay [4] (setting [8]), -3%; in assay [4] (at 50.0 µM) it was 2.35%. Besides, the growth inhibition is -2% in assay [5] (setting [7]); -8% in assay [5] (setting [8]); -5.9% in assay [5] (at 50.0 µM); 1% in assay [6] (setting [7]); -2% in assay [6] (setting [8]); 2.15% in assay [6] (at 50.0 µM).

With `O=C(Nc1ccccc1Cl)c1ccc(Cl)c(Cl)c1`, the growth inhibition is 4% in assay [1] (setting [7]); 0% in assay [1] (setting [8]); -0.85% in assay [1] (at 50.0 µM); 4% in assay [2] (setting [7]); 2% in assay [2] (setting [8]); 1% in assay [2] (at 50.0 µM). The growth inhibition in assay [3] (setting [7]) is 1%; in assay [3] (setting [8]) it was 1%; in assay [3] (at 50.0 µM), 10.2%; in assay [4] (setting [7]) it was 2%; in assay [4] (setting [8]) it was -2%; in assay [4] (at 50.0 µM), 29.6%. Also, the growth inhibition in assay [5] (setting [7]) is 1%; in assay [5] (setting [8]), -3%; in assay [5] (at 50.0 µM) it was 2.2%; in assay [6] (setting [7]) it was -1%; in assay [6] (setting [8]), 1%; in assay [6] (at 50.0 µM), -18.2%.
